Pf Dd2 inh = qHTS Primary assay for Inhibitors of Plasmodium falciparum Dd2 growth in vitro; P. falciparum Dd2 growth, SYBR Green, 72 h; Potency, µM (doses to about 28.9 µM), usual class: inhibitors; 120,000 tested, 4.3% active; AID 1347417, 2020; active means well fitted inhibition curve with a large enough effect; further: nearly all actives have a fitted effect of over 65% in size
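Infected erythrocytes (Dd2, 0.3% parasitemia, 2.5% hematocrit final) are added to compound in RPMI-1640/Albumax II medium, grown 72 h at 37C in low oxygen, then lysed with saponin/Triton-X containing SYBR Green and read by fluorescence.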
A number is an active result; i = inactive; [ ] = remark or other dose. Shown is part of a subset that was picked to be rich in hits.

SMILES | Pf Dd2 inh
CN(C)C(=O)c1cc(-c2ccc(S(C)(=O)=O)cc2)c2cnn(C)c2n1 | i
Cc1cc(C)cc(-n2c(SCC(=O)Nc3nnc(C)s3)nc3c([nH]c4ccccc43)c2=O)c1 | i
COc1cccc(CC2(CO)CCCNC2)c1 (centres undefined) | i
CCOC(=O)C1(Cc2cccc(Cl)c2)CCCN(Cc2cnn(C)c2)C1 (centres undefined) | i
COCC(=O)NC[C@H]1OC[C@@H](NC(C)C)[C@@H]1O | i
O=C(Cc1ccccc1F)N1CCC2(CC1)N(c1ccccc1)C(=O)CS2(=O)=O | i
O=C(O)C1CCc2nc(N3CCN(C(=O)C4CCC4)CC3)sc2C1 (centres undefined) | i
Cc1[nH]ncc1CNC(=O)c1ccc(CC2CCN(S(C)(=O)=O)CC2)cc1 | i
CCn1ccc(C(=O)N2CCCC(c3noc(COc4ccccc4F)n3)C2)n1 (centres undefined) | i
CNC(=O)[C@@H]1C[C@@H](n2cc(C(C)(C)NC(=O)CC3CCCC3)nn2)CN1 | i
Cc1ccc(CN2CCCOCCNC(=O)[C@@H]3CCCC[C@@H]32)s1 | 5.01µM
O=C1N(CCc2ccccc2)CCOC12CCN(Cc1ccc(F)c(Cl)c1)CC2 | i
COCCOC1CCOC2(CCN(C(=O)c3ccc(C)nc3)CC2)C1 (centres undefined) | i
C#CCN(C)C(=O)[C@@H]1CCCN1[C@H](CC(C)C)C(=O)NC | i
COc1ccc(C(CC(=O)N2CCCC2)c2cn(Cc3ccccc3)c3ccccc23)cc1OC (centres undefined) | i
COC(=O)c1ccc(COC(=O)C2=CN(C)S(=O)(=O)N=C2C)o1 | i
O=C(NCCN1CCOCC1)c1ccc(-c2ccc(N3CCCCCC3)nc2)cc1 | i
O=C(CC1COCCN1)N(Cc1cccnc1)Cc1cccnc1 (centres undefined) | i
Cc1cc(C(=O)N2CCCn3ccnc3C2c2cnn(C)c2)c(C)o1 (centres undefined) | i
CCc1nc(-c2c3n(c(=O)n(CC(=O)Nc4ccc(C)c(F)c4)c2=O)CCCC3)no1 | i
CCC1(N2CCN(C(=O)c3ccncc3)CC2)CCN(CCC(C)C)C1 (centres undefined) | i
COc1cccc(NC(=O)CSc2nc3c([nH]c4ccccc43)c(=O)n2-c2cc(C)cc(C)c2)c1 | 8.91µM
O=S(=O)(c1ccccc1C(F)(F)F)N1CCC(C2CCNC2)CC1 (centres undefined) | i
COc1cc2c(cc1OC)C(COc1ccc3c(C)cc(=O)oc3c1)N(C(=O)c1ccc(Cl)cc1)CC2 (centres undefined) | 8.91µM
CCn1nccc1C(=O)NC1CCCN(c2cc(N(C)C)ncn2)C1 (centres undefined) | i[5.79 µM]
SMILES | Pf Dd2 inh
O=C(Cc1cn2ccsc2n1)NC1CCOC2(CCOCC2)C1 (centres undefined) | i
Cc1ccc(-n2ncc(C(=O)N3CCN(c4cccc(C)c4)C(C)C3)c2C2CCN(C(=O)OC(C)(C)C)CC2)cc1 (centres undefined) | 4.47µM
CCOc1ccc(-n2c(SCC(=O)Nc3cc(C)on3)nc3c([nH]c4ccccc43)c2=O)cc1 | i
CC(C)Oc1ccc(C(=O)NCC(c2ccc(N(C)C)cc2)N2CCCC2)cc1 (centres undefined) | 10µM
Cc1c(C(=O)Nc2ccccc2Br)oc2ccc(S(=O)(=O)N3CCOCC3)cc12 | i
COc1ccc(OCC(=O)Nc2ccc3c(c2)nc(CCNC(=O)c2ccco2)n3C)cc1 | i
COC(=O)c1ccccc1NC(=O)c1cc2c(s1)-c1ccccc1OC2 | i
COc1ccc(-c2cn3cc(C(=O)NCCO)nc3c(=O)n2CC2CC2)c(F)c1 | i
CCN(CC)c1ccc(C2Nc3ccccc3-c3cc(C)nn32)cc1 (centres undefined) | i
O=C(c1ccncc1)N1CCC(N2C(=O)C3(CCCC3)C2c2ccccc2)CC1 (centres undefined) | i
O=C(Cn1nc2c(cc1=O)CCCC2)N[C@@H](Cc1ccccc1)C(=O)O | i
COc1ccc(C(=O)Nc2ccc([C@H]3OCC(=O)N(Cc4nccn4C)[C@@H]3CO)cc2)cc1 | i
O=C1CCCN1CCN1CCOc2c(O)cc(-c3csc4ccccc34)cc2C1 | 11.2µM
Cc1ccc(CN(Cc2cccn2-c2nnc(N3CCCC3=O)s2)C(=O)Nc2cc(C)cc(C)c2)cc1 | 3.2µM
Cn1c(CCC(=O)N2CC[C@H](O)C2)nc2cc(S(=O)(=O)N3CCCC3)ccc21 | i
CCCCOc1ccc(C(=O)N2CCC[C@H]2c2nc(-c3ccccc3Cl)no2)cc1 | i
O=C(NCc1ccc2c(c1)OCO2)c1nc(-c2cc(Cl)cc(Cl)c2)c2ccccn12 | i
COc1cc(Nc2nc(-c3ccccc3F)no2)cc(OC)c1OC | 12.6µM
CC(=O)N[C@H]1CO[C@H]2[C@@H]1OC[C@@H]2n1nnnc1Oc1cccc(N(C)C)c1 | i
CCOC(=O)c1ccc(N2C(=O)c3n[nH]c(-c4cccs4)c3C2c2ccc(Cl)cc2Cl)cc1 (centres undefined) | i
O=C(NCc1ccco1)C1CC(c2ccccc2)CN(C(=O)c2ccccc2F)C1 (centres undefined) | i
COc1ccc(CN2C[C@@H](CO)[C@H](NC(=O)C3CCC3)C2)cc1 | i
Cc1nc2c(c(-c3ccc(O)cc3)n1)CN(Cc1ccccn1)CCC2 | i
CCc1cccc2c(C(CC(=O)NCc3ccc4c(c3)OCO4)c3ccc(OC)c(OC)c3)c[nH]c12 (centres undefined) | 4µM
CN(C)c1ccc(CN[C@H]2C[C@H]3C(=O)NC[C@@H](CCC(=O)NCc4ccccc4)N3C2)cc1 | i
SMILES | Pf Dd2 inh
Cc1cccc(C(=O)N2CCc3cc(CNC(=O)c4ccnn4C)ccc32)c1 | i
CCN(CC)C(=O)c1c(NC(=O)c2cccc(C)c2)sc2c1CCC(C)C2 (centres undefined) | i
Cc1cc(C)cc(OCC(=O)NCC(c2ccc(Cl)cc2)N2CCCCC2)c1 (centres undefined) | 11µM
Cc1c(-c2ccc(Cl)cc2)c(=O)oc2ccc(OC(=O)N3CCOCC3)cc12 | i
C=CCNC(=O)Cc1ccc(N(Cc2ccccc2)C(=O)c2ccco2)cc1 | i
Cc1cccc(N2CCN(C(=O)CCc3conc3-c3ccccc3)CC2)c1C | i
CCN(CC)c1cc(C)c2cc(NC(=O)c3ccc(F)cc3Cl)ccc2n1 | i
COc1ccc(N(CC(=O)NCc2ccc(F)cc2)S(=O)(=O)c2c(C)n[nH]c2C)cc1 | i
CCOC(=O)C1(Cc2cccc(OC)c2)CCNCC1 | 5.01µM
CCn1ccc(C(=O)N2CC(Oc3cccc(-c4nc(C)no4)c3)C2)n1 | i[5.79 µM]
CC(C)NC(=O)NCc1nnc2n1C(C(=O)N1CCCC1)CC2 (centres undefined) | i
Cc1nc2c(c(-c3ccc(O)cc3)n1)CN(Cc1ccc(OC(F)(F)F)cc1)CC2 | i
Cn1nc(C(=O)N2CCCC(c3[nH]ccc3C(N)=O)C2)c2ccccc21 (centres undefined) | i
O=C(C1COc2ccccc2C1)N1CCC(Cc2noc(C3CC3)n2)CC1 (centres undefined) | i
CCN(C(=O)Cn1c(=O)n(Cc2ccc3c(c2)OCO3)c(=O)c2ccc(C(=O)NC3CCCCC3)cc21)c1cccc(C)c1 | 1.3µM
Cc1noc(C)c1-c1cc(-c2ccc(CO)cc2)cn2cncc12 | i
CCCc1cc(CN(C)c2nc(CCN)nc3sc(C)c(C)c23)[nH]n1 | 10µM
CCOc1ncccc1C(=O)N(C)Cc1nc(-c2ccccc2)no1 | i
COCCC(=O)N[C@@H]1CN(Cc2cccnc2)C[C@H]1CN(C)C | i
O=C([C@@H]1C[C@@H](O)[C@H](O)[C@@H]2NC(=S)N(c3ccc4c(c3)OCO4)[C@@H]21)N1CCOCC1 | i
COc1ccc(C(=O)NCCC2CCN(C(=O)Nc3ccc(C)cc3)CC2)cc1OC | i
CCOc1ccc(NC(=O)N2CC3CC(C2)[C@H]2CCCC(=O)N2C3)cc1 (some centres undefined) | i

Source: PubChem BioAssay
